This is one part of a sample in which hits are shown more often than they occur.
Shiga toxin inh: blocks Shiga toxin action in Vero cells; Vero cells, Shiga toxin protein synthesis inhibition reporter; inhibition, % at 38.7 µM; 9.2% of 290,000 active; in the data active = inhibition mostly above about 28%, no sharp cut-off; inactive = mostly below about 43%; also: 0% is about no effect
LmPK inhibitor: inhibitors of Leishmania mexicana pyruvate kinase | Potency, µM (titrated, usually from 57.5 µM), inactives show at the highest dose activity change, negative = inhibition, hits mostly inhibitors | 0.37% of 290,000 active | Q27686 | purified LmPK, Kinase-Glo ATP luminescence, 1 h; also: potency is read from the fitted curve at half-maximal effect; % is scaled to controls: 0 for no effect and ±100 for the full control effect
Target sequence (Q27686 whole entry, looked up): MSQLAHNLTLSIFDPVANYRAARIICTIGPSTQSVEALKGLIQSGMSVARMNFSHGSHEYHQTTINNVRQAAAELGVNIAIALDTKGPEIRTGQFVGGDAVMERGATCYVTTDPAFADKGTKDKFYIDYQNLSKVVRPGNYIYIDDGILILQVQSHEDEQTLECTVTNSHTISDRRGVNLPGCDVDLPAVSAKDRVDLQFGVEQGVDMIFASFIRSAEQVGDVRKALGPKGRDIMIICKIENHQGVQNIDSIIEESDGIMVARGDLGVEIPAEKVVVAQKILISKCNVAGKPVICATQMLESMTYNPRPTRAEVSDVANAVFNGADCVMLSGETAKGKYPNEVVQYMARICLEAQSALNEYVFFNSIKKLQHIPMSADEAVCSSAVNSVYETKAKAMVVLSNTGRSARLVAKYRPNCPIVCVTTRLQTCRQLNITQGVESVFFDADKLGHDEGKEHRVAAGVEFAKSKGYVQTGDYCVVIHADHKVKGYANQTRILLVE
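Pyruvate kinase activity monitored as ATP production (luciferase luminescence). Conditions: 0.1 nM enzyme, 0.5 mM PEP, 0.1 mM ADP, 1 h, RT; normalized against uninhibited and no-enzyme wells.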
RE007 growth inh: less growth of the S. pombe RE007 Vpr strain. S. pombe RE007 Vpr strain, BacTiter-Glo ATP luminescence, 24 h. Potency, µM (series often up to 92.2 µM), without a hit: at the top dose activity change, negative = less growth, actives largely listed as inhibitors. 0.21% of 360,000 active. AID 651644; active = well fitted falling curve with a large enough effect; inconclusive = small, poorly fitted or top-dose-only effect; inactive = no such curve, though single readings can be large or run the other way; also: potency is read from the fitted curve at half-maximal effect; % is scaled to controls: 0 for no effect and ±100 for the full control effect; nearly all actives have a fitted effect of over 50% in size
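Fission yeast RE007 carrying one integrated HIV-1 vpr copy, seeded at OD 0.01 in PMG+AL medium with 23 nL pinned compound. Grown 24 h at 30 degrees; viability read by BacTiter-Glo luminescence after 5 min.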
CHX counter: counter-screen for Shiga toxin inhibitors: cycloheximide protein synthesis inhibition. 12% of 300,000 active. cell reporter, cycloheximide protein synthesis inhibition counterscreen. max response, %. AID 2314; in the data active = max response mostly above about 13%, no sharp cut-off; inactive = mostly below about 14%; also: read at 38.3 µM for the half of the compounds with a filed dose; 0% is about no effect
FBPA Giardia inh: blocks Giardia fructose-bisphosphate aldolase activity; AID 2451; 0.71% of 290,000 active; A8B2U2; Potency, µM (doses to about 59.6 µM), inactives show at the highest dose activity, negative = inhibition, most hits filed as inhibitors; purified Giardia FBPA; also: potency is read from the fitted curve at half-maximal effect; % is scaled to controls: 0 for no effect and ±100 for the full control effect; nearly all actives have a fitted effect of over 55% in size
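40 nM FBPA preincubated 10 min at RT with compound (up to 57.5 uM final), then substrate plus GAPDH/TPI/NAD/arsenate coupling and diaphorase/resazurin added. Fluorescence read after 20 min at RT, 525/598 nm.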
Tb PYK inh: blocks Trypanosoma brucei pyruvate kinase; Potency, µM (top dose mostly 76.8 µM), without a hit: at the highest dose activity, negative = inhibition, hits mostly inhibitors; 0.12% of 410,000 active; TbPYK enzyme, Kinase-Glo Plus ATP luminescence, 45 min; Q57TT1; also: potency is read from the fitted curve at half-maximal effect; % is scaled to controls: 0 for no effect and ±100 for the full control effect; nearly all actives have a fitted effect of over 50% in size
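Screened from lowest to highest concentration, compounds were pinned into TbPYK/substrate mixtures, and ADP (130 uM final) was added. Plates sat at room temperature for 45 min prior to Kinase-Glo Plus detection by luminescence.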
Numbers without * were called inactive; i = inactive; ? = inconclusive; . = no result shown; + = active, no number; [ ] = another dose, or the depositor's remark. Unless noted, calls follow the shape of the dose curve; as a rule, active = well fitted curve in the direction sought with a large enough effect; inconclusive = small, poorly fitted or top-dose-only effect, or another doubt; inactive = no such curve, though single readings can be large; an effect the other way counts as inactive or inconclusive.

SMILES	Shiga toxin inh	LmPK inhibitor	RE007 growth inh	CHX counter	FBPA Giardia inh	Tb PYK inh
COc1ccccc1N1CCN(/N=C\c2sccc2C)CC1	99.4*	-4.6%	-16.1%	38.4	3.2%	-1.1%
COc1cccc(/C=C/C(=O)c2ccc[nH]2)c1	90.7*	-13.6%	?	54.6*	-12.7%	-4.8%
Cc1cc(-n2c(C)nc3ccccc3c2=O)ccc1NC(=O)c1ccc(C)c([N+](=O)[O-])c1	.	.	.	.	.	7.5%
CC1=CC(=O)C(C(C)C)=C/C1=N/OS(=O)(=O)c1ccccc1	42.0	2.8%	?	3.3	19.9µM*	-15.6%
Cc1nnc(SCC(=O)Nc2ncc(Cc3ccc(F)cc3)s2)n1N	9.1	-2.6%	-15.0%	1.7	-0.4%	4.9%
O=C1N=C(N2CCN(c3ccccc3)CC2)S/C1=C/c1cccs1	-2.8	1.8%	5.2%	1.0	-5.4%	0.5%
CC(C)c1cc(C(=O)N/N=C/c2cccnc2)cs1	41.0*	0.0%	12.9%	20.6*	-0.3%	-4.2%
CCCCn1c(N)c(N(CCOC)C(=O)CSc2nnc(C)n2-c2ccc(OC)cc2)c(=O)[nH]c1=O	.	.	10.1%	.	.	-12.2%
O=C(OC(C(=O)NCc1ccccc1)c1ccccc1F)c1ccco1 (stereo not given)	22.0	-2.9%	22.3%	-3.2	-5.4%	-7.5%
Cc1ccc2c(c1)c(=O)c1ccccc1n2CCCC(=O)Nc1c(F)cccc1F	.	.	.	.	.	-3.8%
Cc1nc2cc(NC(=O)c3ccco3)ccc2n1C	18.9	-19.2%	-3.1%	23.6*	.	-15.0%
CCN(CC(=O)Nc1c(F)cccc1F)C(=O)CCCc1c[nH]c2ccccc12	-1.9	-2.6%	-4.5%	6.5	-4.9%	-0.5%
Cc1ccc2c(Cl)c(C(=O)Nc3cc(C)on3)sc2c1	77.7*	-3.2%	8.6%	31.4*	1.5%	1.3%
COc1ccc(-c2cn3nc(SCC(=O)Nc4ccc(C)c(Cl)c4)ccc3n2)cc1	.	.	.	.	.	2.2%
Oc1ccc(-c2cn3c(n2)SCC3)cc1	20.0	-3.5%	1.4%	12.7	-0.9%	-10.4%
CC(=NNC(=O)c1cccc(S(=O)(=O)N2CCCC2)c1)c1ccccc1	.	.	-17.9%	.	.	1.9%
COc1cc(C2Nc3cc(Cl)c(S(N)(=O)=O)cc3S(=O)(=O)N2)ccc1OCc1ccccc1 (stereo not given)	128.1*	-21.4%	-26.1%	54.8*	-14.8%	-15.9%
COc1c(Cl)c(=O)oc2ccc(Cl)cc12	.	.	8.9%	.	.	7.7%
O=C1OC2C[C@H]1[C@@H]1C(=O)N(Cc3ccccc3)CCC1C2I (stereo not given in full)	i	.	.	1.3	-1.6%	.
Cc1cc(C(=O)Nc2ccc3c(c2)OCCO3)c2ccccc2n1	79.9*	0.1%	17.3%	21.7*	1.4%	1.6%
Cc1cccc(Nc2nc(-c3cccs3)cs2)n1	68.3*	-20.6%	?	46.2*	-0.6%	-5.7%
O=C1CCCC1C(=O)Nc1ccc2ccccc2c1 (stereo not given)	45.1*	0.3%	.	17.1*	-0.7%	4.8%
Cn1ccnc1SCC(=O)c1ccc(O)cc1	37.0	-29.9%	-8.4%	25.7*	-11.1%	-30.4%
O=C(CCCOc1ccccc1)N1CCN(c2ccccc2)CC1	35.0	-2.5%	-10.9%	21.8	0.7%	-2.4%
CC(C)n1c(-c2ccc(C(C)(C)C)cc2)n[nH]c1=S	-4.4	8.91µM*	-6.7%	-4.5	-0.6%	?
SMILES	Shiga toxin inh	LmPK inhibitor	RE007 growth inh	CHX counter	FBPA Giardia inh	Tb PYK inh
COc1ccc(-c2nc(C#N)c(N3CCCCC3)o2)cc1	-2.3	0.3%	-2.9%	1.6	-4.1%	-3.3%
C=C1C(=O)O[C@H]2[C@H]1[C@H](OC(=O)/C(C)=C\C)C[C@]1(CO1)[C@@H]1[C@H](OC(C)=O)C=C(C)[C@]21O	.	.	7.3%	.	.	-8.8%
COCCn1c(SCC(=O)c2ccc(F)cc2)nc2cc(C(=O)NC3CCCC3)ccc2c1=O	.	.	.	.	.	-6.2%
COc1cc(NC(=O)c2cc(C(C)C)on2)cc(OC)c1OC	-3.5	-2.6%	-2.3%	-2.1	-1.1%	-3.1%
Cn1cccc1-c1cc2n(n1)CCC(=O)N2CCCC(=O)NCc1cccc(Cl)c1	.	.	.	.	.	0.3%
COCCN=c1scc(-c2cccs2)n1/N=C/c1ccc(O)c(O)c1O	54.6*	-6.7%	-9.8%	32.4*	?	?
O=C(Nc1ccccc1C(F)(F)F)c1cc2ncc(CCCl)cn2n1	76.7*	4.1%	-4.3%	23.2*	-6.2%	-4.8%
CC1=CC(=C(c2ccc(N)cc2)c2ccc(N)cc2)C=CC1=N	.	.	.	.	.	-24.0%
CCn1ccc2cc(S(=O)(=O)N3CCCN(C(=O)Nc4ccccc4F)CC3)ccc21	.	.	.	.	.	-3.3%
COc1ccc(-c2ncc(CN3CCN(CCC(C)C)C(CCO)C3)cn2)cc1 (stereo not given)	65.6*	0.0%	1.7%	32.6*	1.4%	1.9%
COc1cccc(CN(C)Cc2cc(=O)oc3c(C)c(C)ccc23)c1	3.0	-3.4%	-8.0%	16.4*	7.2%	29.9%
O=C(OCC(=O)N1CCOCC1)c1ccc(O)cc1	25.2	-8.6%	-15.1%	-1.0	.	7.2%
O=C(Nc1ccc(N2CCCCC2)cc1)c1ccc([N+](=O)[O-])o1	103.9*	-20.1%	?	35.0*	1.7%	-12.2%
CC(C)C[C@@H](CSc1ccccc1)N1CCN(CCc2ccccc2)CCC1=O	29.7*	-1.6%	5.2%	18.1*	-0.5%	-0.3%
COc1ccc(C2=C(SC)CC2=NC(C)(C)C)cc1	29.7	-1.6%	11.1%	12.8*	-2.7%	-3.5%
COc1ccc(Nc2cc(C)c3cc(NC(=O)COc4cccc(C)c4)ccc3n2)cc1	.	.	.	.	.	-0.9%
O=C(N/N=C/c1ccc([N+](=O)[O-])cc1)c1cccc2cc[nH]c12	21.2	1.9%	11.5%	16.1*	2.5%	-3.1%
COC(=O)c1ccc(COC(=O)c2ccccn2)cc1	85.6*	-19.3%	-16.5%	38.3*	1.1%	-15.1%
O=C(Nc1ccccc1)Oc1cccc(Br)c1	28.4	-7.2%	-19.0%	13.5*	-4.4%	-1.6%
CN(C)S(=O)(=O)c1ccc(C(=O)NCCS(=O)(=O)N2CCN(c3ccc(F)cc3)CC2)cc1	-9.2	-0.2%	-6.7%	-3.2	-6.0%	-1.8%
Cc1ccccc1C(=O)Nc1ccc(N2CCN(C)CC2)nc1	51.5	-12.1%	-8.0%	21.6*	-6.7%	2.9%
O=C1OC(c2ccccc2)=N/C1=C\C=C\c1ccccc1[N+](=O)[O-]	-2.7	-3.4%	.	-0.8	2.0%	-8.9%
N#C/C(=C(/O)C(Cl)(Cl)Cl)c1nc2ccccc2[nH]1	17.6	-11.6%	18.3%	12.7*	-4.5%	-1.7%
Cc1cc(C)cc(NC(=O)C(=O)NCC(c2cccnc2)N2CCc3ccccc3C2)c1 (stereo not given)	.	.	.	.	.	-4.7%
O=C(Nc1nc(-c2ccc(Cl)s2)cs1)c1ccco1	80.9*	0.1%	?	56.5*	-1.2%	1.6%
Cc1sc[n+](CC(=O)c2ccc(Br)cc2)c1C	-1.1	5.7%	-12.0%	7.4	2.8%	-2.3%
CCC1CCCCN1CCCNC(=O)Cn1c(=O)c2cccn2c2cccnc21 (stereo not given)	-2.6	6.1%	-7.3%	-5.5	-5.7%	-15.1%

Bioassay records: PubChem, National Center for Advancing Translational Sciences (NCATS)
